# m-calpain inh – inhibitors of pig calpain II, primary screen, biochemical, fluorogenic peptide substrate, 1536-well. purified calpain II, 30 min. inhibition, % at 16 µM. 220,000 compounds, 0.37% hits. AID 1236, 2008;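 active = inhibition above about 50%, limit read from the data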
# ROMK primary – ROMK potassium channel modulators, primary screen, cell-based, thallium flux, MLSMR library | ATP-sensitive inward rectifier potassium channel 1 (Homo sapiens), P48048 | Tet-inducible ROMK, thallium flux fluorescence; actives lie on both sides | B-score at 10 µM | 130,000 compounds, 2% hits | AID 1918, 2009;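 active = signal ratio slope over the read window, or its plate-corrected B-score, at least 3 SD from the plate mean, either direction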;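 note: B-score of the F/F0 ratio slope over 7 to 12 s after thallium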
# Target sequence (P48048 whole entry, looked up): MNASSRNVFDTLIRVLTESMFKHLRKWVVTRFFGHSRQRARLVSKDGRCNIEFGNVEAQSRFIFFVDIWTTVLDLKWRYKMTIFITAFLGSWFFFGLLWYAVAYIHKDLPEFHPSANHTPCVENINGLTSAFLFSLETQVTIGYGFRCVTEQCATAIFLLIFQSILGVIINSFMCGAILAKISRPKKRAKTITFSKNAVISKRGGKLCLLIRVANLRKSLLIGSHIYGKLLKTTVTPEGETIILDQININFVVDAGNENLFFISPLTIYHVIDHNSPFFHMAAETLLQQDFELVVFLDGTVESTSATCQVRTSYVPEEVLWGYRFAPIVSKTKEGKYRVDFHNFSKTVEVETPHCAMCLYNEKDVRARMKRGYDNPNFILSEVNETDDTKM
# Efa HMGR inh – inhibitors of E. faecalis class II HMGR, primary screen, biochemical, Enterococcus faecalis | HMG-CoA reductase (Enterococcus faecalis, mvaE) | purified E. faecalis HMGR, NADPH absorbance 340 nm kinetic | inhibition, % at 10 µM | 190,000 compounds, 0.41% hits | AID 1066, 2008;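 active = inhibition above a set limit, the median over all tested compounds plus 3 SD, cut at about 9.5% in these data; inconclusive = no clear call, values can overlap the other calls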;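 note: enzyme runs in reverse so mevalonate oxidation gives rising NADPH absorbance; 0% = complete reaction with DMSO and 100% = background rate lacking mevalonate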
# L929 necroptosis – inhibitors of zVAD-triggered necroptosis, primary screen, L929 cells. L929 zVAD necroptosis rescue, ATP luminescence, 24 h; with zVAD 60 µM. 220,000 compounds, 0.38% hits. viability rescue, % at 10 µM;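 active = activation, scaled between plate controls, above about 75%, limit read from the data; inactive = activation under that limit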;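 note: 0% = zVAD with DMSO and 100% = DMSO alone without zVAD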
# TNF death inh – inhibitors of TNF-alpha triggered necroptosis, primary screen, cell-based, Jurkat FADD-/-, single concentration. activation (protection from cell death), % at 10 µM. Jurkat FADD-/- TNF necroptosis rescue, ATP luminescence, 24 h; 0 = TNF only, 100 = no-TNF cells. 220,000 compounds, 0.068% hits. AID 463075, 2010;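 active = activation, meaning protection from cell death, of at least 50% relative to plate controls; inactive = activation below 50%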;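 note: necroptosis triggered by 40 ng/mL TNF-alpha added together with compound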
# 14-3-3 Bad PPI – inhibitors of 14-3-3 zeta/Bad binding, primary screen, biochemical, TR-FRET, bovine 14-3-3 zeta | inhibition, % at 21.7 µM | 14-3-3 protein zeta/delta (Bos taurus), P63103 | 220,000 compounds, 0.71% hits | AID 781, 2007 | TR-FRET 14-3-3zeta/Dy647-pBad peptide displacement, 1 h;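 active = inhibition above about 70%, limit read from the data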;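 note: 0% = full 14-3-3 plus peptide FRET controls and 100% = background without 14-3-3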
# Target sequence (P63103 whole entry, looked up): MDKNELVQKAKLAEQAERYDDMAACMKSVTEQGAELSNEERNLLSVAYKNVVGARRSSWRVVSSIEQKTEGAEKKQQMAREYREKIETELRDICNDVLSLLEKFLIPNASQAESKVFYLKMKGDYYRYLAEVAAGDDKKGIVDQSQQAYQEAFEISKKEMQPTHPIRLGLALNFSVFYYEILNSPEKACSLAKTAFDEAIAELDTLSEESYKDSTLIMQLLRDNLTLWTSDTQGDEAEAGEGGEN
# ROMK hit retest – ROMK channel modulator hit retest, confirmation, cell-based, thallium flux, duplicate, resupplied hits; AID 1917, 2009; 3,000 compounds, 54% hits; shares compounds with ROMK primary; normalized thallium flux (F/F0 slope) at 10 µM; fluorescence ratio; stronger effect = lower value;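 active = Flux at 10 µM at least 3 SD below or above vehicle control mean in one or both replicates; inconclusive = no clear call, values can overlap the other calls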
# The depositor's hits bear a star; ? = inconclusive; . = no result shown. Sampled rows, rich in hits. Any-hit rate of the full collection: about 3%.
SMILES,m-calpain inh,ROMK primary,Efa HMGR inh,L929 necroptosis,TNF death inh,14-3-3 Bad PPI,ROMK hit retest
Cc1cc(C)cc(Oc2ccccc2CO)c1,14.2,-0.0944,-7.7,0.7,-2.2,-4.3,.
C=CCn1c(SCC(N)=O)nnc1-c1cccc(Br)c1,-11.0,.,-2.9,0.4,-2.6,1.4,0.0872
CNCCOc1ccccc1OC(C)C,-8.6,0.558,-0.4,0.6,0.0,3.0,.
O=c1oc2ccc3ccccc3c2cc1-c1nnc(-c2cccs2)o1,-268.9,-3.03*,-2.0,0.0,1.5,1.2,?
CCn1c(C(=O)N2CCC(C(=O)N3CCN(c4ccccn4)CC3)CC2)cc2sccc21,-18.8,.,-0.6,0.3,-7.3,14.7,0.0745
O=C(c1ccncc1)c1ccc(N2CCN(C3CC(=O)N(Cc4ccccc4)C3=O)CC2)cc1 (centres undefined),0.8,-4.04*,-13.0,-1.0,-5.0,0.0,?
COCCNC(=O)c1onc(CSc2cccc(Cl)c2)c1C(=O)O,-13.2,-0.334,2.9,0.2,-1.0,55.1,.
Cc1nc([N+](=O)[O-])c(Sc2nc3ccccc3n2C)n1Cc1ccccc1,-4.4,-2.97*,-0.4,-0.6,-9.9,-7.9,0.0557*
COc1ccc(/C(N)=N/O)cc1O,-6.7,0.299,-3.9,0.1,0.9,-13.6,.
Cc1cc(/C=N/NC(=O)c2cccs2)c(C)n1-c1ccccc1,-12.8,3.82*,-2.7,-0.4,-13.0,-11.5,0.0814
CCOc1ccc(NC(=O)CSc2nnc(CNC(=O)c3ccco3)o2)cc1,-28.3,-0.00974,-8.2,1.8,0.5,-16.0,.
CC(C)CCSc1nc2c(c(=O)[nH]c(=O)n2C)n1CCCc1ccccc1,1.5,.,-0.2,-0.1,-3.0,8.4,0.0723
CCOC(=O)Cc1csc(NC(=O)/C=C/c2ccc(Cl)cc2)n1,-17.8,.,.,-0.3,-6.5,-2.8,.
Cc1cc(C)nc(SCC(=O)N/N=C/c2cc(C)n(-c3ccccc3C)c2C)n1,1.6,6.64*,-1.2,0.1,-2.4,-10.0,0.117*
COc1ccc(C2SCCN2C(=S)Nc2cccc(C(F)(F)F)c2)cc1 (centres undefined),30.5,.,-6.1,3.0,2.5,-0.4,.
CCOc1cc(C)c(S(=O)(=O)NC2CC(C)(C)NC(C)(C)C2)cc1C,-1.1,-3.55*,-2.5,0.8,3.4,-1.0,0.066*
Cc1ccc(Cl)cc1N1CCN(CC(=O)Nc2ccc(CN3CCCCC3)cc2)CC1,-16.4,-4.64*,7.7,10.7,-0.4,-2.0,0.0541*
CCCN1C(=O)/C(=C/c2ccncc2)SC1=S,11.9,-2.84*,-1.0,0.6,-0.2,-7.9,0.0444*
COc1ccccc1OCCOCCOc1ccccc1Cl,-5.5,-2.83*,-4.1,0.0,1.8,-12.1,0.0736
COc1ccc2c(c1)nc(N)n2Cc1ccccc1,-11.2,-3.04*,-12.5,0.1,-1.7,-9.5,0.0528*
CCN(CC)S(=O)(=O)c1ccc(N2CCOCC2)c(NC(=O)c2ccccc2)c1,16.2,0.957,-7.6,0.1,0.6,3.1,.
CC(=O)Nc1nonc1NC(C)=O,-3.1,0.0905,-0.4,0.5,0.5,-4.6,.
Oc1c(CN2CCCCC2)cc(COCc2ccccc2)c2cccnc12,-37.9,-4.45*,-3.2,6.8,-14.7,-10.6,0.0705
COC(=O)N/N=C/c1cc(C)n(-c2ccc(F)cc2)c1C,-23.4,.,2.4,0.0,-0.3,-16.6,.
Cc1nc(NCCCn2ccnc2)c2ccccc2n1,16.9,-0.529,-5.0,0.3,1.2,39.8,.
SMILES,m-calpain inh,ROMK primary,Efa HMGR inh,L929 necroptosis,TNF death inh,14-3-3 Bad PPI,ROMK hit retest
Cc1ccsc1/C=N/NC(=O)c1cc(-c2ccncc2)nc2ccccc12,-44.1,4.76*,-3.1,-1.1,-6.9,-2.4,?
COC(=O)c1cc(NC(=O)CN(c2ccc(OC)cc2)S(=O)(=O)c2ccc(F)cc2)ccc1Cl,-15.8,.,0.8,0.0,-8.4,-1.8,.
CC(=O)c1cc2c(cc1NS(=O)(=O)c1ccccc1)OCO2,-3.0,-0.451,-2.4,0.3,0.2,-7.0,.
COc1ccccc1C1(CCNC(C)c2cccs2)CCOC(C(C)C)C1 (centres undefined),-4.6,.,.,-0.6,4.4,3.1,0.0412*
Cc1cc(C)cc(NC(=O)Cn2c(-c3ccccc3Cl)nc3ccccc32)c1,-81.3,.,-8.1,-0.9,2.8,-0.1,.
O=C1NC(c2ccccc2)=C(c2ccc3ccccc3n2)C(c2ccc(F)cc2)N1 (centres undefined),-21.4,-2.99*,-1.8,0.2,0.3,5.6,0.0757
COc1ccc(C(=O)Nc2ccc3oc(-c4cccnc4)nc3c2)cc1OC,-96.5,-1.03,-0.2,14.2,-6.6,-9.4,.
CN(C)c1ccc(/C=C(/NC(=O)c2ccccc2)C(=O)N/N=C/c2ccc([N+](=O)[O-])c(O)c2)cc1,-164.2,.,1.1,0.2,-5.8,.,.
CCOc1ccc(C2C(C(=O)c3ccc(C)o3)=C(O)C(=O)N2CCN2CCOCC2)cc1OC (centres undefined),-60.9,1.8*,3.2,-0.4,-0.8,-6.2,0.0799
COc1ccc(-c2nnc(SCc3nnc(-c4ccccc4)o3)n2-c2ccccc2)cc1,10.5,.,1.9,0.2,-0.8,18.6,.
COc1ccc(NC(=O)c2ccc(-c3ccc(C)c4ccccc34)o2)cc1,-18.5,1.74*,-5.6,1.7,0.3,-11.0,0.0751
COc1ccc(OCC(N)=O)cc1,4.3,.,1.7,-0.1,0.2,-7.4,0.0835
CC1=C(C(=O)OCC2CCCO2)C(c2ccc(Cl)c(Cl)c2)NC(=O)N1 (centres undefined),-0.1,-0.578,-0.2,2.3,0.9,-3.7,.
CCOc1cc(CNCCO)cc(Br)c1OCc1ccccc1Cl,-31.1,-1.74,3.4,62.9,-19.4,23.5,.
CC(=O)Cc1nsc(NC(=O)c2ccc(-c3cc(Cl)ccc3Cl)o2)n1,-28.8,3.79*,4.9,1.5,-1.7,-7.2,0.0886
COc1ccc(-n2c(O)c(/C=N/NS(=O)(=O)c3ccc(C)cc3)c3ccccc3c2=O)cc1OC,-48.5,-5.05*,-3.0,1.6,-0.1,-6.8,?
CN1CCCN(S(=O)(=O)c2cccc(Cl)c2Cl)CC1,-18.7,1.3,0.8,-0.1,2.0,-17.7,.
Oc1[nH]c2ccccc2c1N=Nc1ccc(F)cc1,-9.7,.,5.6,69.3,0.8,-8.8,.

# High-throughput results: PubChem BioAssay, several laboratories
